Measurements reported in PubChem BioAssay AID590 (National Center for Advancing Translational Sciences (NCATS), 2007).
Out of some 59,000 compounds screened, about 6,500 (11%) were called active. About 15% were inconclusive and are not listed. Rule as the data show it: active = max dye-equivalent concentration above about 10 nM; inconclusive = mostly about 1.1 nM to 9.6 nM; inactive = weaker than that. The sample as a whole holds a higher share of actives than the screen did.

experiment: qHTS Assay for Spectroscopic Profiling in A350 Spectral Region; settings: Compound autofluorescence, 340/450 nm, Alexa 350 dye-equivalents; active compounds read high

| SMILES | max dye-equivalent concentration |
| --- | --- |
| COC(=O)c1c(NC(=O)c2cccs2)sc2c1CCCC2 | 65 nM (active) |
| O=C(O)CCCc1ccccc1 | inactive |
| O=C(O)CCN1C(=O)CC2(CCCCC2)C1=O | inactive |
| O=C(c1cnccn1)N1CCC2(CCCN(Cc3ccccc3)C2)CC1 | inactive |
| CC(C)NS(=O)(=O)c1ccc(CCC(=O)N2CCOCC2)cc1 | inactive |
| CCOC(=O)CSc1nnc(CNC(=O)c2cccs2)n1-c1ccccc1 | inactive |
| CCSc1nc(=S)n(CC)c(C)c1C(C)=O | inactive |
| Cc1ccc(-c2noc(CSc3nnc(-c4ccccc4)n3C)n2)cc1 | inactive |
| CCOC(=O)NCc1ccc2c(c1)OCO2 | inactive |
| CCOC(=O)CC1=CC(=O)Nc2ccccc2N1 | inactive |
| COc1ccc(N2C(=O)CCC(C(=O)N(C)C3CCCCC3)C2c2ccc(OC)c(OC)c2)cc1 (stereo unspecified) | inactive |
| CNC(=O)n1ccc(C(=O)N2CCCCC2)n1 | inactive |
| COc1ccccc1N=C1SC(C)CN1C(=O)C1CCC1 (stereo unspecified) | inactive |
| CCOc1ccc2[nH]c(=O)c(CN(Cc3nnnn3CCc3ccccc3)CC3CCCO3)cc2c1 (stereo unspecified) | 76 nM (active) |
| COC(=O)c1[nH]c2ccccc2c1NC(=O)CN1CCCc2ccccc21 | inactive |
| COc1ccc(C(=O)N/N=C2/C(=O)c3c(C)cc(C)cc3CC2(C)C)cc1 | inactive |
| O=C(Oc1cccnc1)c1cc2ccccc2oc1=O | 96 nM (active) |
| COc1cccc(CN2C(=O)CCC2(C)C(=O)NC2CCCCCC2)c1 (stereo unspecified) | inactive |
| Cn1c(=O)[nH]c(=O)c2c1nc(Br)n2CCCCSc1nc2ccccc2o1 | inactive |
| CCCc1[nH]nc2c1C(c1c(C)nn(-c3ccccc3)c1Cl)C(C#N)=C(N)O2 (stereo unspecified) | inactive |
| Cc1cccc2cc(CN(Cc3ccc4c(c3)OCO4)Cc3nnnn3C3CCCC3)c(=O)[nH]c12 | inactive |
| Cn1c(SCC(=O)Nc2cccc(NC(=O)c3cccs3)c2)nnc1-c1ccncc1 | inactive |

| SMILES | max dye-equivalent concentration |
| --- | --- |
| Cc1nc2ccccc2c(=O)n1CCCn1ccnc1 | inactive |
| CCn1c(SCC(=O)NCc2ccco2)nnc1-c1ccc(N)cc1 | inactive |
| Cn1c(CNc2nc(-c3ccccc3)cs2)nnc1SCC(=O)c1ccccc1 | inactive |
| COCCNc1cc(-c2c(C)noc2C)ncn1 | 14 nM (active) |
| COc1ccc2[nH]c3cc4c(=O)c5cc(OC)ccc5[nH]c4cc3c(=O)c2c1 | inactive |
| Cc1cccc(NC(=O)CSc2nnc(CCCCCNC(=O)OC(C)(C)C)o2)c1C | inactive |
| COc1cccc(N(C(=O)c2ccn[nH]2)C2(C(=O)Nc3c(C)cccc3C)CCCCC2)c1 | inactive |
| CCOC(=O)c1[nH]c2ccc(OC)cc2c1NC(=O)CCN1CCN(Cc2ccccc2)CC1 | 64 nM (active) |
| O=C(NCCSc1ccccc1)c1ccco1 | inactive |
| CC(C)c1ccc(NC(=O)NC2CCCCC2)cc1 | inactive |
| CCC(C)NC(=O)C1CCC(=O)N1Cc1ccc(C)cc1 (stereo unspecified) | inactive |
| O=C(O)COc1nsnc1N1CCOCC1 | inactive |
| CCCn1c(SCC(=O)c2ccc3c(c2)OCCO3)nnc1C(C)C | inactive |
| COC(=O)c1c(NC(=O)CSc2nc3c(c(=O)n(C)c(=O)n3C)n2C(C)C)sc(C)c1C | inactive |
| Cc1cccc(NC(=O)CSc2nc3c(c(=O)[nH]2)CCC3)c1C | inactive |
| CN(C)CC/C=C1\c2ccccc2CSc2ccccc21 | inactive |
| Cc1ccc(-n2ncc3c(N4CCN(c5ccc(F)cc5)CC4)ncnc32)c(C)c1 | inactive |
| COc1cccc(-c2cc3nc4c(c(N5CCC6(CC5)OCCO6)n3n2)CCCC4)c1 | 130 nM (active) |
| COCCCNC(=O)CSc1nc2ccc(N3CCOCC3)cc2c(=O)n1CCc1ccccc1 | 69 nM (active) |
| CC(=O)c1c(N2CCOCC2)nc(=S)n(-c2cc(C)ccc2C)c1C | inactive |
| CCOc1ccccc1NC(=O)CCN1CCN(S(=O)(=O)c2ccc(OC)cc2)CC1 | inactive |
| O=C(c1ccco1)N1CCC[C@@]2(CCN(c3ccccc3)C2)C1 | inactive |

| SMILES | max dye-equivalent concentration |
| --- | --- |
| Cc1ccc(C(c2nnnn2CS(=O)(=O)c2ccc(C)cc2)N2CCC(C(N)=O)CC2)cc1 (stereo unspecified) | inactive |
| COC(=O)c1nc(NC(=O)c2ccc(Cl)cc2)n[nH]1 | inactive |
| Cc1nc(NCCN)c(C#N)c2c1COC(C)(C)C2 | 16 nM (active) |
| COCCn1c(=O)[nH]c2cc(C(=O)NCc3cccnc3)ccc2c1=O | 38 nM (active) |
| OC(COc1cccc2ccccc12)CN1CCN(c2ccccn2)CC1 (stereo unspecified) | inactive |
| CC(=O)N(CN1C(=O)C2CC=CCC2C1=O)c1cccc(Cl)c1 (stereo unspecified) | inactive |
| COc1ccccc1C(=O)n1nc(-c2ccccc2)nc1N | inactive |
| CCc1nnc(NC(=O)C2CCCN2S(=O)(=O)c2ccccc2)s1 (stereo unspecified) | 16 nM (active) |
| c1ccc2c(CNn3cnnc3)cccc2c1 | inactive |
| N=c1c2c3c(sc2ncn1CCCN1CCOCC1)CCCCC3 | inactive |
| COc1c(C)cccc1C(=O)Nc1cc(Cl)ccc1N1CCOCC1 | inactive |
| COc1ccc(OC)c(C(c2nnnn2C(C)(C)C)N2CCc3ccccc3C2)c1 (stereo unspecified) | inactive |
| COc1cccc(-c2cc(NCCc3c[nH]c4ccc(OC)cc34)ncn2)c1 | inactive |
| O=C(C1CCN(S(=O)(=O)c2cccs2)CC1)N1CCCCCC1 | inactive |
| O=c1[nH][nH]c(=O)c2cc(N3CCCC3)ccc12 | 47 nM (active) |
| Clc1ccccc1-c1cc(NCCN2CCOCC2)ncn1 | inactive |
| CC(C(=O)O)N1C(=O)c2cccc3cccc1c23 (stereo unspecified) | 14 nM (active) |
| Cc1cccc(C(=O)Nc2ccc(CC(=O)O)cc2)c1 | inactive |
| COc1ccccc1CCn1c(=O)c(-c2cn(C)c3ccccc23)nc2cncnc21 | inactive |
| Cc1ccc(SCCN2C(=O)NC(C)(C)C2=O)cc1 | inactive |
| Cc1noc(C)c1-c1cc(NCc2cccnc2)ncn1 | inactive |
| O=C(CCC(=O)c1cccs1)NCc1ccccc1 | inactive |

| SMILES | max dye-equivalent concentration |
| --- | --- |
| O=c1c(F)cn(C2CCCO2)c(=O)n1Cc1ccccc1Cl (stereo unspecified) | inactive |
| CCOc1ccc2cc(C#N)c(SCC(=O)OC)nc2c1 | 31 nM (active) |
| O=C(O)CN1C(=O)CC(Cc2ccccc2)C1=O (stereo unspecified) | inactive |
| C=CCNC(=O)C12CC3CC(C1)CC(C(=O)NCC=C)(C3)C2 | inactive |
| COc1ccccc1N1CCN(C(=O)c2cc(-c3ccc(Cl)c(Cl)c3)on2)CC1 | inactive |
| COc1ccccc1OCCC(=O)OCC(=O)NC(=O)NC(C)(C)C | inactive |
| O=C(CC(NS(=O)(=O)c1ccc(Cl)cc1)c1ccco1)NC1CCCC1 (stereo unspecified) | inactive |
| Cc1ccc(S(=O)(=O)NCc2cn3ccsc3n2)c(C)c1 | inactive |
| CCCc1cc(=O)n2[nH]c(SCc3ccccc3)nc2n1 | inactive |
| Cc1cc(C)c2c(n1)nn1c(N3CCOCC3)cc(C)nc21 | 7500 nM (active) |
| COc1ccc2c(c1OC)C(=O)OC2c1c(O)nc(SC)n(-c2ccccc2)c1=O (stereo unspecified) | inactive |
| CCn1c(SCC(=O)NCC2CCCO2)nc2cc(S(=O)(=O)N3CCCCC3)ccc21 (stereo unspecified) | inactive |
| CCc1nc2ccccc2n(CCOCCOCCn2c(=O)c(CC)nc3ccccc32)c1=O | 45 nM (active) |
| CC(=NC1CCN(Cc2ccccc2)CC1)c1c(O)[nH]c(=O)[nH]c1=O | inactive |
| O=C(Nc1ccccc1)c1cccnc1Nc1ccccc1 | inactive |
| CC(=O)Oc1cccc(N2C(=O)CC(Nc3ccc(N4CCOCC4)cc3)C2=O)c1 (stereo unspecified) | inactive |
| CCN(CC)S(=O)(=O)c1cccc(C(=O)NCC(=O)OCC(=O)NCc2ccccc2)c1 | inactive |
| CCOC(=O)CSc1nnc(-c2ccncc2)o1 | inactive |
| CC(C)c1nc2oc3c(N4CCN(C)CC4)ncnc3c2c2c1CCC2 | inactive |
| COC(=O)c1[nH]c2ccccc2c1NS(=O)(=O)c1ccc(OC)cc1OC | inactive |
| CC(Sc1nncs1)C(=O)NCc1ccc2c(c1)OCO2 (stereo unspecified) | inactive |
| COCCn1c(=O)c(CCc2ccccc2)nc2cncnc21 | 88 nM (active) |

| SMILES | max dye-equivalent concentration |
| --- | --- |
| CC1Cc2ccccc2N1C(=O)Cn1cnc2ccccc2c1=O (stereo unspecified) | inactive |
| CCCC[C@H]1C(=O)N(c2ccccc2)N(c2ccc(O)cc2)C1=O | inactive |
| Cn1c(SCC(=O)OC2CCCCC2)nnc1-c1ccc(S(=O)(=O)N2CCCC2)cc1 | inactive |
| O=C(O)c1cccc(S(=O)(=O)NCCO)c1 | inactive |
| COc1ccc(-c2nc3cnc(OC)nc3n(Cc3ccc(F)cc3)c2=O)cc1 | 12 nM (active) |
| CCOC(=O)N1CCN(C(=O)c2cc3c(ccc4ccccc43)oc2=O)CC1 | 1700 nM (active) |
| CCOc1ccc(NC(=O)N2CCN(CC)CC2)cc1 | inactive |
| O=C(c1ccccc1)c1cccn1CC(=O)N1CCN(c2ccc(F)cc2)CC1 | inactive |
| O=C(O)CCC(=O)N(Cc1cccs1)Cc1cccs1 | inactive |
| COc1ccccc1-c1nc(N2CCN(C)CC2)c2ccccc2n1 | inactive |
| CCOC(=O)c1[nH]c2ccc(OC)cc2c1NC(=O)N1CCOCC1 | 44 nM (active) |
| CCCC(=O)Nc1cccc(-c2cn3ccsc3n2)c1 | inactive |
| CCOC(=O)c1sc(NC(=O)CSc2nnc(-c3ccco3)o2)c(C(=O)OCC)c1C | inactive |
| COCCNC(=O)C(c1ccc(C)o1)N(Cc1cccs1)C(=O)c1snc(C(N)=O)c1N (stereo unspecified) | 88 nM (active) |
| CCOC(=O)c1cc(-c2nnc(-c3cc(OC)c(OC)c(OC)c3)o2)c(C)nc1C | 18 nM (active) |
| CCN(CC(=O)NCc1cccs1)c1nnnn1-c1ccccc1 | inactive |
| COCCn1nnnc1C(c1cc2ccc(OC)cc2[nH]c1=O)N1CCc2ccccc2C1 (stereo unspecified) | 18 nM (active) |
| Cc1ccc(OCC(=O)Nc2ccc(-c3nc4ncccc4o3)cc2)cc1 | 25 nM (active) |
